# According to PubChem BioAssay AID2708 (National Center for Advancing Translational Sciences (NCATS), 2010):
# Some of the results follow. Records with an inconclusive call do not appear. Active and inactive are the calls of the source. The call rests on the fitted dose curve; in most records, active means well fitted inhibition curve with a large enough effect; inconclusive means small, poorly fitted or top-dose-only effect; inactive means no such curve, though single readings can be large or run the other way.
# Biological target: ATP-dependent DNA helicase Q1 (Homo sapiens) (UniProt P46063)
# Assay: Confirmation qHTS Assay for Inhibitors of RecQ-Like Dna Helicase 1 (RECQ1); further: nearly all actives have a fitted effect of over 45% in size
# Details: RECQ1 helicase DNA unwinding, fluorescence
# Excerpt: Survival of cells and the faithful propagation of the genome depend on elaborate mechanisms of detecting and repairing DNA damage. Treatment of advanced cancer relies on radiation therapy or chemotherapy, which kill cancer cells by causing extensive DNA damage. It is often found, that cancer cells develop resistance to therapy through enhanced activity of DNA repair functions; this has led to an increased interest in developing drugs that interfere with DNA repair, which could sensitize cancer cells to conventional therapy.
# This validation qHTS assay pertains to human RECQ1, which is important in resolving abnormal DNA structures formed during replication or homologous recombination. Shutting down the expression of RECQ1 leads to chromosomal instability and higher radiation sensitivity in cultured cells.
# The validation assay was a fluorescence quenching based kinetic qHTS for RECQ1 Helicase DNA unwinding. The activity was measured as ATP-dependent separation of a 20-bp DNA duplex extended by 30-nt single-stranded tails (forked duplex). The forked DNA substrate was tagged with rhodamine fluorophore (carboxytetramethyl rhodamine, TAMRA) and BHQ-2 (Black Hole Quencher 2) dark quencher. Strand separation results in an increase in the fluorescence of TAMRA (excitation 525 nm, emission 598 nm). […]
# Potency means the concentration at half of the fitted maximal effect.
# ATP-dependent DNA helicase Q1 (Homo sapiens), sequence (P46063 whole entry, looked up): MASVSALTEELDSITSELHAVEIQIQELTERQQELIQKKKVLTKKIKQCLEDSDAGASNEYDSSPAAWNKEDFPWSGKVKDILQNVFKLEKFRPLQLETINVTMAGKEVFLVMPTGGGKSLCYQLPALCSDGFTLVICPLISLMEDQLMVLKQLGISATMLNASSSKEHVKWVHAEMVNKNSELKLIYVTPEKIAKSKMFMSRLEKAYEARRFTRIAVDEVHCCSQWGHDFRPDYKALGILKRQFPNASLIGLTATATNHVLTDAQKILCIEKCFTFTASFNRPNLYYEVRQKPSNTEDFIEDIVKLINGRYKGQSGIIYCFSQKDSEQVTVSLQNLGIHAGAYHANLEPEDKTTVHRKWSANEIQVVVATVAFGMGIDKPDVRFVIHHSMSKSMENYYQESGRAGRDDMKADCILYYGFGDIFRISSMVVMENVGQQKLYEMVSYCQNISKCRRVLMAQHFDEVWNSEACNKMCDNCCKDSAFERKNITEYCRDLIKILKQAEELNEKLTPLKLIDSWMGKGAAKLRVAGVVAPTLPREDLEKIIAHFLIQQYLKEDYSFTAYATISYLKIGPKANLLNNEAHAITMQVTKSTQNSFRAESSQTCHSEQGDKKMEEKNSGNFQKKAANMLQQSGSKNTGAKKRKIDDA
smiles,measurement,value
O=C(O)c1cc[c]([Sb](=[O])([OH])[OH])cc1[N+](=O)[O-],Potency,913 nM (active)
